Only some compounds are listed: those with a hit (about 9.4% of all), similar ones and a draw of the others.
AMA1-RON2 inh – disrupts binding of P. falciparum AMA1 to RON2. AlphaScreen AMA1-biotinylated RON2 peptide binding. Potency, µM (series often up to 58.2 µM), for inactives: at the highest dose activity change, negative = inhibition, hits mostly inhibitors. hit rate 0.2% among 360,000. AID 720542;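 note: 0% = vehicle wells and -100% = peptide control; nearly all actives have a fitted effect of over 45% in size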
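AMA1 (3D7) with his tag at 25 nM final met compounds first, then biotinylated RON2 peptide at 25 nM; detection used donor plus acceptor beads, 10 µg/mL apiece, read by AlphaScreen after 30 min at room temperature.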
Pf growth 96h – inhibits malaria parasite growth, 96 h; P. falciparum luciferase reporter growth, 96 h; hit rate 6.9% among 320,000; Potency, µM (titrated, usually from 28.7 µM), for inactives: top-dose activity change, negative = inhibition, actives largely listed as inhibitors; note: % is set by controls: 0 for no effect and ±100 for the full control effect
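Readout is luminescence from an integrated firefly luciferase in P. falciparum. Red cells, 2% hematocrit and 0.05% parasitemia final, were cultured with compound through two parasite generations (96 hours) at 37 C, 5% CO2.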
Pf growth 48h – inhibits P. falciparum growth in the first generation, 48 h; P. falciparum luciferase growth in erythrocytes, 48 h; Potency, µM (series often up to 28.7 µM), without a hit: top-dose activity change, negative = inhibition, hits mostly inhibitors; hit rate 5.9% among 310,000; note: % is set by controls: 0 for no effect and ±100 for the full control effect
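Cell-based growth assay: transgenic P. falciparum expressing firefly luciferase, cultured in red cells within RPMI 1640 containing 0.5% w/v Albumax, 24 mM bicarbonate and gentamycin. A drop in luciferase activity indicates inhibition.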
SARS PLP yeast – SARS-CoV PLP inhibition in yeast; AID 485353; Potency, µM (doses to about 32.9 µM), for inactives: at the top dose activity, positive = growth rescue, actives largely listed as activators; hit rate 0.19% among 330,000; S. cerevisiae expressing SARS-CoV PLpro, growth rescue; calls by dose curve; note: 0% is about no effect; nearly all actives have a fitted effect of over 55% in size
Active calls of the source: *; ? = inconclusive; . = not tested or not shown; ! = not active in a repeat; [ ] = remark or other dose. Unless noted, calls come from the whole dose curve; as a rule, active = well fitted curve in the direction sought with a large enough effect; inconclusive = small, poorly fitted or top-dose-only effect, or another doubt; inactive = no such curve, though single readings can be large; an effect the other way counts as inactive or inconclusive. Potency is the fitted concentration of half-maximal effect.

SMILES	AMA1-RON2 inh	Pf growth 96h	Pf growth 48h	SARS PLP yeast
COc1ccc(-n2nnnc2SCC(=O)Nc2cc(OC)c([N+](=O)[O-])cc2C)cc1	4%	2.9µM*	?	-1%
CC1=NN(C(N)=S)C(=O)C1N=Nc1c(C)cc(C)cc1C (centres undefined)	-3%	4.1µM*	.	8%
Cn1c(=O)c2c(ncn2CC(=O)N2CCN(c3ccccc3F)CC2)n(C)c1=O	-2%	.	-4%	12%
COc1cc(OC)cc(N2C(=O)CSCC2=O)c1	-8%	25%	2.6µM*	0%
CC1CCc2nn(CC(=O)N3CCc4ccccc43)cc2C1 (centres undefined)	-8%	10µM*	.	6%
CCOC(=O)c1c(C)n(C)c2ccc(OCC(O)CNC(CC)CO)cc12 (centres undefined)	8%	2.1µM*	?	-3%
COc1ccc(CCN(C)C(=S)Nc2cccc(C)c2)cc1OC	-9%	?	1.7µM*	-2%
CCOC(=O)C(CC)(CC)C(=O)/C=C/c1ccc(Br)cc1	24%	?	15µM*	-13%
CCC(C)n1c(SCc2ccccc2)nc2ccsc2c1=O (centres undefined)	5%	4.1µM*	?	-13%
COc1cc2c(cc1OC)-c1c3c(cc4c1[C@@H](C2)N(C)CC4)OCO3	-22%	?	?	22%
Cc1cccc([C@@H]2[C@@H]3C(=O)N(Cc4ccccc4)C(=O)[C@@H]3[C@]3(CC(C)C)C(=O)N(c4cccc(Br)c4)C(=O)N23)c1	-7%	?	?	1%
Fc1cccc(-c2cc3nc(-c4ccccc4)cc(N4CCC5(CC4)OCCO5)n3n2)c1	65%	-17%	8.3µM*	-15%
COc1ccc2c(c1)C1=NN(/C(C)=C/C(C)=O)C(c3cccc(F)c3)C1CC2 (centres undefined)	-1%	?	?	21%
Cc1cc(C)n(C(=O)c2ccc(Cl)c(F)c2F)n1	-2%	9.3µM*	1%	1%
Cc1ccc(OCc2nnc(NC(=O)c3ccco3)s2)c(C)c1	-3%	1.9µM*	-3%	-1%
COc1ccc(NC(=O)CSc2ccc(-c3cccnc3)nn2)cc1	-5%	?	?	26%
Cc1ccc(CNc2cc(-c3nn4c(C)nnc4s3)ccc2C)s1	16%	?	12µM*	-8%
O=C(Nc1ccc(OC(F)(F)F)cc1)c1ccccc1-n1cnnn1	8%	.	.	0%
CN(C)S(=O)(=O)c1ccc(NCC2COc3ccccc3O2)c([N+](=O)[O-])c1 (centres undefined)	-25%	13µM*	-9%	17%
COc1ccc(NC(=O)N(C)C[C@H]2Oc3c(NC(=O)Cc4ccccc4)cccc3C(=O)N([C@H](C)CO)C[C@@H]2C)cc1	13%	.	.	1%
COc1ccccc1CN1CCc2c([nH]c3ccccc23)C1	?	4%	?	4%
O=C1OC(CO)C(O)C(O)C1O (centres undefined)	.	1%	1%	.
Cc1cc(C)c[n+](CC(=O)c2ccc(-c3ccccc3)cc2)c1	-9%	15µM*	?	-18%
Cc1nn(CCOc2ccccc2Cl)c(C)c1[N+](=O)[O-]	-24%	?	-14%	1%
CSc1cccc(NS(=O)(=O)c2cn(C)cn2)c1	8%	-31%	21%	1%
SMILES	AMA1-RON2 inh	Pf growth 96h	Pf growth 48h	SARS PLP yeast
O=c1[nH]c(=S)n(C2CC2)c(O)c1C=NCCc1ccccc1	19%	39%	-5%	-1%
CCOC(=O)C1=C(O)/C(=C/c2ccc(-c3ccccc3C(=O)O)o2)SC1=Nc1ccc(C)cc1	-23%	0.93µM*	?	-3%
COc1cc2c(cc1OC)C(C)N(C(=O)c1ccc(C)o1)CC2 (centres undefined)	-11%	-7%	-12%	1%
CCCCCn1c(=O)[nH]c2cc(C(=O)N3CCN(c4ccc(C(C)=O)cc4)CC3)ccc2c1=O	8%	12µM*	?	-2%
COc1ccc(Cl)cc1C(=O)Nc1ccc(NC(=O)c2ccco2)cc1	6%	2.1µM*	?	-10%
Cc1ccc(N=C2NC(=O)/C(=C/c3cccn3C)S2)c(C)c1	?	12µM*	?	-1%
CC(=O)C1=C(C)NC(SCC(=O)c2cc(Cl)ccc2Cl)=C(C#N)C1c1ccco1 (centres undefined)	47%	9.3µM*	9.3µM*	-1%
C#CCN(C[C@H]1[C@H](OC(=O)NCc2ccc(OC)c(OC)c2)[C@H](OC(=O)NCc2ccc(OC)c(OC)c2)C[C@@H](C(=O)OC)[C@H]1C(=O)OC)S(=O)(=O)c1ccc(C)cc1	-4%	.	.	.
O=c1cc(CN2CCN(C/C=C/c3ccccc3)CC2)c2cc(O)c(-c3ccccc3)cc2o1	3%	1µM*	0.93µM*	-22%
O=C1CCCC/C1=N\Nc1ccc(C2CCCCC2)cc1	.	0%	221%	0%
FC(F)Oc1ccc(-n2cc(-c3ccc(Cl)cc3)[n+]3c2CCCCC3)cc1	10%	?	1.5µM*	-1%
COC(=O)C(NC(=O)c1ccccc1)c1ccccc1 (centres undefined)	-7%	-16%	11%	10%
CCCn1c(SCC(=O)c2cc(OC)ccc2OC)nnc1-c1ccco1	-11%	-3%	?	8%
Cc1onc(-c2ccccc2)c1C(=O)OCC(=O)N(C)c1c(N)n(Cc2ccccc2)c(=O)[nH]c1=O	-7%	12µM*	?	-4%
CCCCCCCCNC(C)C(O)c1ccc(SC(C)C)cc1 (centres undefined)	-4%	0.93µM*!	1.9µM*	-27%
Cc1cnc(C(=O)Nc2ccccc2C(=O)N2CCOCC2)cn1	12%	3.7µM*	16%	-1%
CCOC(=O)CSCc1cn2cc(Cl)ccc2n1	5%	.	11%	5%
CC(=O)c1ccc(OCC(O)CN2CCC(C)CC2)cc1 (centres undefined)	-1%	?	.	-1%
COc1ccc(CC2(CO)CCN(Cc3cnn(-c4ccccc4)c3)CC2)cc1	-3%	-4%	-8%	0%
S=C(c1cn(CCOc2ccccc2)c2ccccc12)N1CCCC1	-22%	?	12µM*	-6%
S=C(Nc1ccc(Cl)cc1)c1nc2ccccc2[nH]1	15%	?	-42%	-42%
O=c1cc(-c2cccc(Br)c2)nc(-c2ccccc2F)o1	-10%[11.6 µM]	29%	2%	-5%
CC1CCC(NC(=O)c2cccn2C)CC1 (centres undefined)	-19%	.	.	.
COc1ccccc1CN1CC(C(=O)N2CCC(OC)CC2)CCC1=O (centres undefined)	1%	?	1%	3%
Cc1ccc2c(c1)-n1c(nc3ccc(C)cc3c1=O)C(Cc1ccccc1)NC2=O (centres undefined)	.	.	.	8%
CC1=C(C(=O)OCC2CCCO2)C(c2ccccc2OC(C)C)C2=C(CC(c3ccco3)CC2=O)N1 (centres undefined)	-4%	27%	3.3µM*	-3%
O=S(=O)(c1cc(Cl)ccc1Cl)n1ccnc1	0%	27%	0%	5%
COc1ccc(N2CCN(c3c(S(=O)(=O)c4ccccc4)cnc4ccc(OC)cc34)CC2)cc1	-14%[11.6 µM]	4.1µM*	8.3µM*	-72%
CCN(CC)S(=O)(=O)c1ccc(C)c(NC(=O)CNc2cccc(S(=O)(=O)N3CCCC3)c2)c1	15%	-17%	12µM*	2%
Cc1cc(NC(=O)C2COc3ccccc3O2)no1 (centres undefined)	-5%	-27%	54%	-9%
